# Sampled rows, rich in hits. Any-hit rate of the full collection: about 4.1%.
# Mdm2-MdmX inh = inhibitors of human Mdm2-MdmX association, primary screen, cell-based, luminescence, split luciferase, SaOS-2, uHTS; Protein Mdm4 (Homo sapiens) + E3 ubiquitin-protein ligase Mdm2 (Homo sapiens), …; SaOS-2 split-luciferase Mdm2/MdmX complementation; inhibition, % at 8 µM; 330,000 tested, 3% active;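 active = inhibition of at least 50% at 8 µM in the primary screen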
# Target sequence (O15151 whole entry, looked up): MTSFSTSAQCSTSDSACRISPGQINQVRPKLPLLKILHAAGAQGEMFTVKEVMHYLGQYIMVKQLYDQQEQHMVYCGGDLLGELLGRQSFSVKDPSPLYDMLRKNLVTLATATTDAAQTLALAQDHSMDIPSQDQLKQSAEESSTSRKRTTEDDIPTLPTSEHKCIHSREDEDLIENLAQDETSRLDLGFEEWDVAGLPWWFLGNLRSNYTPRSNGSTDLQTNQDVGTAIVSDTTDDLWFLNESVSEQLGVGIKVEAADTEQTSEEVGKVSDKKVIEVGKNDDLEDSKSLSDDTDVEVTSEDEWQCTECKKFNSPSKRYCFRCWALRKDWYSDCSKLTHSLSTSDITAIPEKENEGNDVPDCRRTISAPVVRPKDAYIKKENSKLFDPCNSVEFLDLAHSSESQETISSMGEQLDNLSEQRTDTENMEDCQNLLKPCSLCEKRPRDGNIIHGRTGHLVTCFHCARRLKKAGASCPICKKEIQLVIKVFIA
# Target sequence (Q00987 whole entry, looked up): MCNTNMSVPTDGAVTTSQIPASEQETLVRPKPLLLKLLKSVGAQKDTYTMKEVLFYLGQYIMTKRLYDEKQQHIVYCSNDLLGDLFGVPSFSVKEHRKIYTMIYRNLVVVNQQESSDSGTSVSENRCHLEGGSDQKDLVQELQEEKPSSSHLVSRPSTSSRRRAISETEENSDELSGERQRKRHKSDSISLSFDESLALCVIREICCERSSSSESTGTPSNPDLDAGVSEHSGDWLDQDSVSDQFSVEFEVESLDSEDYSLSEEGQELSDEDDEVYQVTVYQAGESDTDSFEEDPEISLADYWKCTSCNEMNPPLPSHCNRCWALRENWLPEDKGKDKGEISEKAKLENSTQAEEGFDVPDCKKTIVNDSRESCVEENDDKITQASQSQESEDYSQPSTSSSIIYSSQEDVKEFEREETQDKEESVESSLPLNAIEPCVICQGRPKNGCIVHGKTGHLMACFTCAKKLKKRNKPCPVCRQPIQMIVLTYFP
# aSyn UTR inh = MLPCN primary screen, SNCA 5' untranslated region | inhibition, % (tested at 7.5 µM) | 300,000 tested, 0.82% active | alpha-synuclein 5'UTR reporter, inhibitor activity; in the data active = inhibition above about 60%;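 also: H4 neuroglioblastoma cells stably carrying SNCA 5'UTR luciferase fusion; 0% = DMSO wells and 100% = positive control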
# KLF5 inhibitor = KLF5 expression inhibitors, primary screen, DLD-1 cells, luminescence. DLD-1 KLF5 promoter-luciferase reporter. AID 1700, 2009. 290,000 tested, 0.23% active. inhibition, % at 5 µM;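 active = inhibition above a per-plate limit of that plate's mean compound inhibition plus 3 SD, cut at about 60% in these data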;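 also: 0% = DMSO wells and 100% = LY294002 at 200 µM; higher means less KLF5 promoter-driven luciferase light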
# Gli-Sufu antag = Gli-Sufu pathway antagonists, primary screen, luciferase luminescence, Sufu-KO-LIGHT cells, uHTS; Sufu-KO-LIGHT fibroblasts, Gli luciferase reporter luminescence; 340,000 tested, 0.74% active; inhibition, % at 5 µM;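 active = inhibition above about 55%, limit read from the data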;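 also: 0% = DMSO-treated cells and 100% = wells with medium but no cells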
# 697 NFkB inh = inhibitors of PMA/ionomycin-induced NF-kB reporter, 697 cells, primary screen, B-cell NF-kB inhibitor project, cell-based, luminescence, uHTS; 697 B-cell NF-kB luciferase reporter, 16 h; inhibition, % at 4 µM; 330,000 tested, 0.33% active; in the data active = inhibition above about 35%
# Jurkat NFkB inh = inhibitors of induced NF-kB luciferase reporter, primary screen, TCR NF-kB activation inhibitor project, cell-based, luminescence, uHTS; 330,000 tested, 0.53% active; Jurkat, PMA/ionomycin-induced NF-kB luciferase reporter; AID 435003, 2010; inhibition, % at 4 µM; in the data active = inhibition above about 50%
# Mdm2 MdmX conf = Mdm2-MdmX complex disruptors, retested hits, confirmation, luminescence, single concentration; Mdm2-MdmX binding, luminescent assay; inhibition, % at 8 µM; 10,000 tested, 55% active; shares compounds with Mdm2-MdmX inh; in the data active = inhibition above about 40%
# Full FLuc ctr = full-length luciferase signal inhibition, confirmation, counter-screen for Mdm2/MdmX interaction inhibitor project, cell-based, single concentration, SaOS-2; shares compounds with Mdm2-MdmX inh; inhibition, % at 8 µM; 6,200 tested, 77% active; SaOS-2 full-length luciferase counterscreen, luminescence;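 active = mean inhibition at 8 µM reaching about 37%, which flags the compound as non-specific, limit read from the data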;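 also: p53-null SaOS-2 cells with luciferase driven by a doxycycline-inducible promoter; compound on cells about two nights before reading with doxycycline added after day one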
# An asterisk follows results filed as active; · = no result shown.
SMILES,Mdm2-MdmX inh,aSyn UTR inh,KLF5 inhibitor,Gli-Sufu antag,697 NFkB inh,Jurkat NFkB inh,Mdm2 MdmX conf,Full FLuc ctr
COc1ccccc1N1CCN(CCN2C(=O)C3CCCCN3C2=O)CC1 (stereo not given),-5,6,-9,-19,-57,-18,·,·
COc1cccc(/C=C2\SC(=S)N(CCC(=O)N3CCCCC3)C2=O)c1,86*,-51,-20,-5,27,10,53*,71*
COc1ccc(NC(=O)CN(C)C(=O)CCc2c[nH]c3ccccc23)cc1,9,-17,2,3,3,13,·,·
Cc1cc(C)c(C)c(S(=O)(=O)N2CCC(C(=O)NNC(=O)c3ccccc3O)CC2)c1C,67*,24,·,-1,11,-1,66*,45*
C[C@@H]1CC=C[C@H]2[C@H]1C(=O)N(Cc1ccccc1)[C@H]2c1ccc(F)c(/C=C/c2ccccc2)c1,46,24,·,3,2,13,·,·
O=C(O)CCCNC(=O)C(c1ccccc1)c1ccccc1,2,-7,-38,3,13,9,·,·
COc1cc(O)cc2cc3c(c(O)c12)C(=O)CC(C)(O)O3 (stereo not given),57*,·,·,-14,-9,-10,53*,60*
COc1ccc(-c2noc(CCC(=O)O)n2)cc1,-12,32,-21,1,1,7,·,·
COC(=O)c1ccc(-c2cc3onc(-c4ccccc4)c3c(=O)n2C)cc1,-30,·,·,4,-66,-22,·,·
COc1ccc(Nc2cc(Nc3cc(OC)c(OC)c(OC)c3)ncn2)cc1,65*,20,-5,11,29,14,24,·
Cn1c(N)c(C(=O)COC(=O)c2cc(S(=O)(=O)N3CCOCC3)ccc2F)c(=O)n(C)c1=O,82*,·,·,23,21,10,28,·
Cc1sc(N/N=C/c2ccco2)nc1-c1ccccc1,-38,-21,-62,-19,-40,-39,·,·
Cc1cccn2c(=O)c(C=NCCO)c(Nc3ccc(Cl)cc3)nc12,53*,-17,-20,·,1,-9,-4,·
Cc1ccc(NC(=O)c2cc(N3CCOCC3)nc3ccccc23)cc1,55*,13,-4,6,-6,5,34,45*
CC(=O)Nc1ccc(S(=O)(=O)N2CCN(Cc3csc(C)n3)CC2)cc1,7,6,-18,-5,20,7,·,·
Cc1nn(C)c(C)c1CN(C(=O)C1CCC(=O)N(C2CCCCCC2)C1)C(C)C (stereo not given),-28,-49,-3,20,-13,-10,·,·
COc1ccc(Cn2cc3c(-c4ccc(F)cc4)nnc-3c3cc(OC)c(OC)cc32)cc1,100*,·,-29,17,11,7,96*,68*
CC(Oc1ccc(Cl)cc1Cl)c1ccn[nH]1 (stereo not given),-15,5,0,-4,1,0,·,·
CCc1cc2ccc(OC)cc2nc1SCC(=O)Nc1cc(C)on1,50*,14,-24,-2,1,0,32,·
CC1CCN(C(=O)CCN2C(=O)/C(=C/c3cccs3)SC2=S)CC1,83*,-75,-12,11,12,7,46*,20
O=C(COC(=O)c1c2c(nc3ccccc13)CCN(Cc1ccccc1)C2)Nc1c(F)cccc1F,72*,-5,-22,12,22,20,68*,76*
Cc1ccc(S(=O)(=O)Nc2ccc3c(c2)CC(=O)N([C@H](C)CO)C[C@@H](C)[C@H](CN(C)Cc2ccc(-c4ccccc4)cc2)O3)cc1,82*,·,·,-5,-8,-24,39,63*
N#C/C(=C\Nc1ccc(Cl)cc1)S(=O)(=O)c1ccccn1,-10,-23,-11,6,5,2,·,·
CCCc1cc(=O)oc2cc(OCC(=O)NCCCN3CCOCC3)ccc12,18,9,-12,-19,-1,-12,·,·
Cc1cccc(-n2c(SC(C)C(=O)O)nc3sc4c(c3c2=O)CCCC4)c1 (stereo not given),11,24,-15,-3,16,1,·,·
SMILES,Mdm2-MdmX inh,aSyn UTR inh,KLF5 inhibitor,Gli-Sufu antag,697 NFkB inh,Jurkat NFkB inh,Mdm2 MdmX conf,Full FLuc ctr
O=C(CN(C(=O)c1csnn1)c1ccc(Cl)cc1)NCCc1ccccc1,-13,0,-29,8,-3,13,·,·
Cc1nn(-c2ccccc2)c(C)c1-c1nnc(-c2c(C)nn(-c3ccccc3)c2C)o1,56*,-47,-3,6,-6,-4,5,·
CCOC(=O)c1ccc(N2C(=O)c3n[nH]c(C)c3C2c2ccco2)cc1 (stereo not given),28,-6,-4,4,11,-5,·,·
Cc1cccc(OCCN2C(=O)C(=O)c3cc(C)ccc32)c1,69*,-50,-26,24,2,6,62*,90*
CC(NC(=S)NC1CCCCC1)c1ccc(C(C)(C)C)cc1 (stereo not given),67*,-1,-37,20,-39,31,24,·
CCCOc1ccc2ccccc2c1/C=N/n1c(C)nnc1-n1nc(C)cc1C,52*,35,-9,8,-3,49,54*,54*
COc1ccc(Cc2nnc(NC(=O)Nc3ccc(C)cc3)s2)cc1OC,29,-57,-68,-20,-51,-28,·,·
COc1ccc(NC(=O)CNC(=O)c2nn(-c3ccc(OC)c(OC)c3)c(=O)c3ccccc23)c(OC)c1,4,31,14,14,16,6,·,·
CCN(CC)S(=O)(=O)c1ccc(NC(=O)COC(=O)c2ccc(NC(=O)CC#N)cc2)cc1,14,9,-4,-2,12,-10,·,·
O=C(CN1CCC(C(O)(c2ccccc2)c2ccccc2)CC1)Nc1cc(Cl)ccc1Cl,54*,25,-7,-15,-103,-23,45*,86*
CC(=O)NS(=O)(=O)c1ccc(NC(=O)c2ccc(S(=O)(=O)N3CCCC3)cc2)cc1,-21,·,·,-2,6,-5,·,·
O=C(Nc1cccnc1)Nc1ccccc1Cl,2,-72,-29,-13,8,-6,·,·
Cc1ccc(NC(=O)COC(=O)c2ccc(-n3cccn3)cc2)cc1C,-22,·,·,-6,18,-4,·,·
CCN(c1ccccc1)S(=O)(=O)c1ccc(NC(=O)c2nc(S(C)(=O)=O)ncc2Cl)cc1,99*,2,41,18,-97,45,96*,51*
OC(CNCCc1ccc(C(F)(F)F)cc1)COC(c1ccccc1)c1ccccc1 (stereo not given),87*,24,-6,10,0,-12,42*,56*

# Compound activity as filed in PubChem.
